An excerpt weighted towards active compounds, which were near 6.2% of everything screened.
FMDV antiviral = High Throughput Screening for Foot and Mouth Disease Virus Antivirals; FMDV antiviral cell-based qHTS; Potency, µM (top dose mostly 57.9 µM), most hits filed as inhibitors; actives 1.2% (n = 410,000); AID 1159524, 2015; calls by dose curve; tested in HEK293T cells; further: read-out not given here; nearly all actives have a fitted effect of over 45% in size
Lassa entry inh = qHTS for Inhibitors of binding or entry into cells for Lassa Virus; Potency, µM (doses to about 37.9 µM), hits mostly inhibitors; Lassa virus pseudotype entry inhibition, cell reporter; actives 1.2% (n = 300,000); calls by dose curve; tested in HEK293 cells; further: nearly all actives have a fitted effect of over 50% in size
Marburg entry inh = qHTS for inhibitors of binding or entry into cells for Marburg Virus | Potency, µM (top dose mostly 37.8 µM), hits mostly inhibitors | Marburg virus pseudotyped entry inhibition, cell reporter | AID 540276, 2011 | actives 1.8% (n = 300,000); calls by dose curve; tested in HEK293 cells
HCMV inh = qHTS Assay for inhibitors of the human cytomegalovirus (HCMV). AID 1259415, 2018. actives 4.5% (n = 410,000). activity change, negative = inhibition, % at 57.5 µM. HFF cells, HCMV-luciferase reporter, 72 h; active compounds read low; in the data active means activity change below about -60%; inconclusive means no clear call, values can overlap the other calls; inactive means above about -39%
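Two-dose cell screen: HFF monolayers treated with compounds and infected with luciferase-expressing HCMV at 1 PFU/cell, 72 h at 37C, then lysed for luciferase measurement.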
Hits are given with their value; – = inactive; ? = inconclusive; · = not tested or not shown.

SMILES	FMDV antiviral	Lassa entry inh	Marburg entry inh	HCMV inh
Cc1cc2nc(C)c(-c3nc4ccccc4[nH]3)nc2cc1C	·	·	·	–
CCOc1ccc(CCNC(=O)Cn2c(=O)c3cccn3c3ccc(F)cc32)cc1OCC	–	–	·	–
Cc1nn(CC(=O)N2CCCCCC2)c(=O)c2cc3occc3n12	–	–	–	-61.9
Cc1ccccc1Nc1nc(N)nc(COC(=O)CC2CC3CCC2C3)n1 (stereo not given)	–	?	14µM	–
CC(=O)c1ccc(NC(=O)CC2Sc3ccccc3NC2=O)cc1 (stereo not given)	–	–	?	–
CCc1ccccc1NC(=O)CNC(=O)c1ccc(S(=O)(=O)NCc2ccco2)cc1	–	·	·	-102
Clc1cccc(N2CCN(c3ncnc4c3nc3n4CCCC3)CC2)c1	–	–	?	–
CCOc1ccc(OCc2cccc(C(=O)N/N=C/c3cccnc3)c2)cc1	–	1.6µM	0.32µM	–
Cc1ccc(C)c(-n2nnnc2Sc2nc([N+](=O)[O-])nn2C)c1	–	–	?	-70
COc1cccc2c3c(c(C)nc12)CCN3c1ccccc1	–	–	?	-77.8
CC1CCc2c(sc3nnn(CC(=O)Nc4c(C(C)C)cccc4C(C)C)c(=O)c23)C1 (stereo not given)	–	–	–	–
CC(C)c1c(C(=O)NCC2(N3CCCCC3)CCCC2)cnn1-c1nccc(-c2ccco2)n1	–	·	·	·
CCN(CC)C(=O)CSC1=C(C#N)C(c2cccs2)C=C(C)N1 (stereo not given)	–	?	7.94µM	–
CCC(=O)NC(c1ccco1)c1cc(Cl)c2cccnc2c1OC (stereo not given)	–	·	·	–
NS(=O)(=O)c1ccc(Nc2cc(-c3ccc(O)c(F)c3)[nH]n2)cc1	·	–	·	·
Cc1nc(-c2ccc(S(=O)(=O)NCc3ccc(N(C)C)cc3)cc2)co1	–	–	·	–
CC(C)(C)OC(=O)N1CCC(c2c(C(=O)NCCN3CCC(Cc4ccccc4)CC3)cnn2-c2cccc(Cl)c2)CC1	?	?	·	-100.0
Cc1nn(-c2nc3ccccc3[nH]2)c(N)c1-c1ccc(Cl)cc1	–	–	?	-67.7
COc1ccc2cc(-c3cc(C(=O)OCC(=O)NC4CCS(=O)(=O)C4)c4ccccc4n3)ccc2c1 (stereo not given)	–	3.5µM	3.2µM	–
Cc1cc(C)cc(NC(=O)CSc2nnc(COc3ccccc3Cl)o2)c1	–	–	–	–
Cc1sc2ncnc(N3CCN(C(=O)c4ccco4)CC3)c2c1C	–	?	?	-67
CN=c1scc(C)n1/N=C/c1ccc(O)cc1	–	?	?	–
O=C(Nc1ccc(NC(=O)c2ccc([N+](=O)[O-])o2)cc1Cl)c1ccco1	–	–	–	-73
CC1CCCCN1S(=O)(=O)c1ccc(C(=O)Nc2nnc(-c3ccccc3Cl)o2)cc1 (stereo not given)	?	?	12.6µM	?
CCN(CC)C(=O)C1=C(C)N(Cc2ccc(OC)cc2)C(=O)C(CC(=O)NCCc2ccccn2)C1 (stereo not given)	–	·	·	–
SMILES	FMDV antiviral	Lassa entry inh	Marburg entry inh	HCMV inh
CCN1CCN(C(=O)c2cc(COc3ccc4ncccc4c3)on2)CC1	?	·	–	-82.2
CN1CCC(NCCC(c2ccc(F)cc2)c2ccc(Cl)cc2)CC1 (stereo not given)	–	?	?	-97
CCOC(=O)C(CNc1ccc(OCc2ccccc2)cc1)NC(=O)c1ccccc1 (stereo not given)	·	·	·	–
COc1ccc(-c2nc(-c3ccccn3)ncc2S(C)(=O)=O)cc1	–	–	–	-61
Cc1cc2cc(CNS(=O)(=O)c3ccc4ccccc4c3)ccc2n1C	–	·	·	–
O=C(N/N=C/c1cccnc1)c1cccc(Cl)c1	–	–	–	–
CC(C)OCCCN1C(=O)c2[nH]nc(-c3ccccc3O)c2C1c1ccccc1F (stereo not given)	–	?	?	–
O=c1c2ccccc2sc2ccc(C#CC3(O)CCCCC3)cc12	45µM	·	·	-100
CN(C)c1nc(C=C(C#N)C#N)c(Cl)n1-c1ccc(F)cc1	14µM	?	?	-97
CCc1ccc(C(c2ccccc2)c2c(C)[nH]c3ccccc23)s1 (stereo not given)	–	–	·	-62
COc1ccc([C@H]2CC(=O)C=C(c3ccccc3)C2)cc1OC	–	·	·	–
CN(C)C(=O)c1ccc(-c2ccc3ncnc(N4CCC(C(=O)O)CC4)c3c2)cc1	–	·	·	·
CNc1cncc(-c2cccc(C(=O)N(C)C)c2)n1	–	·	·	–
Cc1ccc(Cl)cc1N1CCN(C(=O)c2noc(C)c2[N+](=O)[O-])CC1	–	·	·	-104.6

Source: PubChem BioAssay
